Experimental data reported in PubChem BioAssay (Tox21).
Values joined by “and” are separate entries in the source; they are usually repeats but may differ in a detail not shown here. Equal entries are not always repeated. Records with an inconclusive call do not appear. A call without a number means that no potency is given here. Where a structure was tested more than once in an assay, its records may differ in their call. Active and inactive are the calls of the source. Unless noted, the call rests on the fitted dose curve; in most records, active means well fitted curve in the direction sought with a large enough effect in the repeat runs; inconclusive means weak or mixed curves; inactive means no such curve, though single readings can be large; an effect the other way counts as inactive or inconclusive.

Tests used:
[1] = qHTS assay to identify small molecule agonists of the estrogen receptor alpha (ER-alpha) signaling pathway in the presence of an antagonist - cell viability counter screen (AID 1259386);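 further: cells exposed to compounds for 22 h at 37 °C before the viability read; nearly all actives have a fitted effect of over 30% in size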; further: potency means the concentration at half of the fitted maximal effect
Summary of the method: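 Using estrogen-depleted VM7Luc4E2 cells, the 15-concentration compound series was applied together with 10.0nM ICI-182,780 and incubated 22hr at 37C/5% CO2. Cell viability was then scored by CellTiter-Fluor.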

[2] = target: Progesterone receptor (Homo sapiens) (UniProt P06401); assay: qHTS assay to identify small molecule antagonists of the progesterone receptor (PR) signaling pathway (AID 1346795; active means well fitted inhibition curve with a large enough effect in the signal ratio in the repeat runs, not every such curve was filed as active; the % refers to the signal ratio)
Summary of the method: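 Inhibition of R5020-induced (1 nM final) beta-lactamase reporter signal in PR-UAS-bla HEK293T cells was scored by FRET fluorescence after overnight (16 hr) compound treatment.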

[3] = qHTS assay to identify small molecule antagonists of the progesterone receptor (PR) signaling pathway - cell viability counter screen (AID 1346798); further: nearly all actives have a fitted effect of over 50% in size; further: potency means the concentration at half of the fitted maximal effect
Summary of the method: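 ATP content as viability readout: CellTiter-Glo luminescence, 30 min room temperature, in PR-UAS-bla HEK293T cells after 16 hr compound/R5020 treatment at 37C and 5% CO2.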

[4] = qHTS assay to identify small molecule antagonists of the TGF-beta/Smad signaling pathway - cell viability counter screen (AID 1346824); further: nearly all actives have a fitted effect of over 50% in size; further: potency means the concentration at half of the fitted maximal effect
Summary of the method: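 SBE-bla HEK 293T cells, incubated overnight, then compound plus 0.25 ng/mL TGF-beta1 (stock added) for 5 hr at 37 C. Viability was read in the same wells by CellTiter-Glo luminescence after 30 min at room temperature.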

[5] = qHTS assay to identify small molecule agonists of the TGF-beta/Smad signaling pathway - cell viability counter screen (AID 1346829); further: nearly all actives have a fitted effect of over 45% in size; further: potency means the concentration at half of the fitted maximal effect
Summary of the method: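 Here the cytotoxicity of library compounds is measured in SBE-bla HEK 293T cells treated for 5 hr, using CellTiter-Glo added to wells already read for the beta-lactamase reporter.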

[6] = qHTS assay to identify small molecule agonists of the TGF-beta/Smad signaling pathway (AID 1346859; active means well fitted activation curve with a large enough effect in the signal ratio in the repeat runs, not every such curve was filed as active; the % refers to the signal ratio; further: series mostly up to about 77 µM)
Summary of the method: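 Stable Smad binding element-beta-lactamase HEK 293T cells; 5 hr compound exposure at 37 C under 5% CO2; 2 hr room-temperature substrate step; fluorescence excited at 405 nm, collected at 460 nm and 530 nm.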

[7] = target: Thyrotropin-releasing hormone receptor (Homo sapiens) (UniProt P34981); assay: qHTS assay to identify small molecule antagonists of the thyrotropin-releasing hormone receptor (TRHR) signaling pathway (AID 1346877; active means well fitted inhibition curve with a large enough effect in the repeat runs, not every such curve was filed as active; further: series mostly up to about 51 µM)
Summary of the method: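 Calcium signal in dye-loaded TRHR/HEK293 cells; compounds added 5 min before TRH (1 nM final); fluorescence monitored 3 min at 1 s steps.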

[8] = target: Thyrotropin-releasing hormone receptor (Homo sapiens) (UniProt P34981); assay: qHTS assay to identify small molecule agonists of the thyrotropin-releasing hormone receptor (TRHR) signaling pathway (AID 1346891; calls by dose curve;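 further: HEK293 cells expressing TRHR with calcium dye readout; series mostly up to about 58 µM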)
Summary of the method: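 In 1536-format, 1500 TRHR-Hek293 cells per well grew 18 h, took up calcium dye for 2 h at 37 °C, received compound, and were read kinetically; 15-point titrations, triplicates.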

[9] = Human pregnane X receptor (PXR) small molecule agonists, qHTS cell viability counter screen (AID 1346977); further: nearly all actives have a fitted effect of over 50% in size; further: potency means the concentration at half of the fitted maximal effect
Summary of the method: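 Readout is CellTiter-Fluor fluorescence from PXR-Luc HepG2 cells. Plated cells rested 5hr, then were treated with compounds for 24hr at 37C and 5% CO2, with reagent present during the last hour.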

[10] = Caspase-3/7 induction in HepG2 cells by small molecules, qHTS assay (AID 1346978); further: nearly all actives have a fitted effect of over 15% in size; further: potency means the concentration at half of the fitted maximal effect
Summary of the method: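 Wild-type HepG2 cells, 2,000/well, settled 5 hr at 37 C and 5% CO2, then compound-treated for 17 hr; caspase-3/7 activity read by luminescent Caspase-Glo 3/7 after 30 min at room temperature.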

[11] = Caspase-3/7 induction in CHO-K1 cells by small molecules, qHTS cell viability counter screen (AID 1346979); further: nearly all actives have a fitted effect of over 35% in size; further: potency means the concentration at half of the fitted maximal effect
Summary of the method: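 To flag cytotoxic compounds, treated CHO-K1 wild-type cells were given CellTiter-Fluor at 16hr and read fluorescently after 1hr at 37C; the caspase-3/7 luminescence was measured in these same wells.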

[12] = Caspase-3/7 induction in CHO-K1 cells by small molecules, qHTS assay (AID 1346980); further: nearly all actives have a fitted effect of over 15% in size; further: potency means the concentration at half of the fitted maximal effect
Summary of the method: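 Wild-type CHO-K1 cells exposed to compounds for 17hr at 37 C, 5% CO2. Caspase-3/7 activity then measured by Caspase-Glo 3/7 luminescence after 30min at room temperature.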

[13] = Caspase-3/7 induction in HepG2 cells by small molecules, qHTS cell viability counter screen (AID 1346981); further: nearly all actives have a fitted effect of over 30% in size; further: potency means the concentration at half of the fitted maximal effect
Summary of the method: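 After a 5-hr attachment period at 37 C and 5% CO2, wild-type HepG2 cells received compounds in DMSO. Sixteen hours later CellTiter-Fluor was dispensed and the fluorescent signal quantified after a further hour.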

[14] = target: Nuclear receptor subfamily 1 group I member 2 (Homo sapiens) (UniProt O75469); assay: Human pregnane X receptor (PXR) small molecule agonists, qHTS assay (AID 1346982); further: nearly all actives have a fitted effect of over 35% in size; further: potency means the concentration at half of the fitted maximal effect
Summary of the method: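 Tox21 qHTS; PXR-Luc HepG2; compounds pinned from DMSO; 24 hr, 37 C; ONE-Glo luciferase detection, 30 min room temperature.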

[15] = target: Acetylcholinesterase (Homo sapiens) (UniProt P22303); assay: Acetylcholinesterase (AChE) small molecule antagonists: colormetric cell-based qHTS assay (AID 1347395; calls by dose curve; further: nearly all actives have a fitted effect of over 30% in size)
Summary of the method: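 Neuroblastoma line SH-SY5Y supplied the enzyme; cells were preincubated with compound for 30 min at 37 C and 5% CO2. Acetylthiocholine with DTNB was then added for 90 min at 37 C, and thiocholine was measured by colour.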

[16] = target: Progesterone receptor (Homo sapiens) (UniProt P06401); assay: qHTS assay to identify small molecule agonists of the progesterone receptor (PR) signaling pathway (AID 1346784; calls by dose curve; further: nearly all actives have a fitted effect of over 30% in size)
Summary of the method: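 Using charcoal-stripped serum (2%) to limit endogenous steroids, PR-UAS-bla HEK 293T cells received compounds for 16 hr at 37C after 6 hr plating; beta-lactamase FRET fluorescence was recorded following 2 hr substrate loading at room temperature.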

[17] = qHTS assay to identify small molecule agonists of the progesterone receptor (PR) signaling pathway - cell viability counter screen (AID 1346799; calls by dose curve; further: nearly all actives have a fitted effect of over 45% in size; further: potency means the concentration at half of the fitted maximal effect)
Summary of the method: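 Cytotoxicity in PR-bla HEK293T cells: 16 h compound, 37C; CellTiter-Glo added post-FRET read; luminescence after 30 min RT.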

Sequence of Nuclear receptor subfamily 1 group I member 2 (Homo sapiens) (O75469 whole entry, looked up): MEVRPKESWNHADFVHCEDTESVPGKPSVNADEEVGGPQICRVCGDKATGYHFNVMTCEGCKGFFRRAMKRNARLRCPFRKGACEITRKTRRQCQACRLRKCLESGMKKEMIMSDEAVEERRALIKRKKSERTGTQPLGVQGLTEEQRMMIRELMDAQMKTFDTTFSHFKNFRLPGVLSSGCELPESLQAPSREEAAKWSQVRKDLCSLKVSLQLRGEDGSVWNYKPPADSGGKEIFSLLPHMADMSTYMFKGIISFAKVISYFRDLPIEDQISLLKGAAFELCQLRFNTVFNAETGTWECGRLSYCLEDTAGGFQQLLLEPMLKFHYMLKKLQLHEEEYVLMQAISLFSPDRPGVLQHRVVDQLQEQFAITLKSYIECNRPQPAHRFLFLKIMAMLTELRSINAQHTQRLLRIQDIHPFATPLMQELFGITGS
Sequence of Progesterone receptor (Homo sapiens) (P06401 whole entry, looked up): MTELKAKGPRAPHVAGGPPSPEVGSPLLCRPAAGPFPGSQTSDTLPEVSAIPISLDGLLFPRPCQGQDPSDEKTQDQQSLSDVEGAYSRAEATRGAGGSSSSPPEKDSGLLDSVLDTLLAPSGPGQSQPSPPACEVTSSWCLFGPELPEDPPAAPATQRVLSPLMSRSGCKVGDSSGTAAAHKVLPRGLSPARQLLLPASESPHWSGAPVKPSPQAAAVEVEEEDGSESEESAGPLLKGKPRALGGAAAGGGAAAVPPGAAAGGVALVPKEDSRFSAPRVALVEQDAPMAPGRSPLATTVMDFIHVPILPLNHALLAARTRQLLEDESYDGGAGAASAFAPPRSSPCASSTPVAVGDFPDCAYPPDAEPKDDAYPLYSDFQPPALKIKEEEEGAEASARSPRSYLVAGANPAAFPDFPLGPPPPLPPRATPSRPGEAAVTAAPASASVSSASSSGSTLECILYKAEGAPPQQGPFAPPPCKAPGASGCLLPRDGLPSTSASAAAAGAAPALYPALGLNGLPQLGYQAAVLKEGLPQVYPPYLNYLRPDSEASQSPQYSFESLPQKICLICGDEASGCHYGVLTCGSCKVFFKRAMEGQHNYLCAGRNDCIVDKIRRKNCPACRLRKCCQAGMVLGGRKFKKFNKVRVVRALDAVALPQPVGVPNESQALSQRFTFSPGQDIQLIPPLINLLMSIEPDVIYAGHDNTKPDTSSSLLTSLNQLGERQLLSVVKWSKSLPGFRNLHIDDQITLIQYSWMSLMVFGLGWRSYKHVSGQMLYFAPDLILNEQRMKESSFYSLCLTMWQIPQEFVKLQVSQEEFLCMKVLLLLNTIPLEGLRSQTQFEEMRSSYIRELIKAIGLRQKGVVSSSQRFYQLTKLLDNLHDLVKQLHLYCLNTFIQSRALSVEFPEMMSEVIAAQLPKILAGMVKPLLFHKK
Sequence of Thyrotropin-releasing hormone receptor (Homo sapiens) (P34981 whole entry, looked up): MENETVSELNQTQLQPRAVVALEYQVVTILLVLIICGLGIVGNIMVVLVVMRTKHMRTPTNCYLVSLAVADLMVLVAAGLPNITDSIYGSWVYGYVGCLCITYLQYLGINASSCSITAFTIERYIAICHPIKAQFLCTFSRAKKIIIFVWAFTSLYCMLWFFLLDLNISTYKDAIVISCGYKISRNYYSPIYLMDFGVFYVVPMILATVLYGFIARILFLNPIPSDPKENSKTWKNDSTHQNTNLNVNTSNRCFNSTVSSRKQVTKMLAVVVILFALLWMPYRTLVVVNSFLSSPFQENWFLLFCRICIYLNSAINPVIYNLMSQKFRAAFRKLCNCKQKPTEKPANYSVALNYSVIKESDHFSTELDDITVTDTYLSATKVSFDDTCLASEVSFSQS
Sequence of Acetylcholinesterase (Homo sapiens) (P22303 whole entry, looked up): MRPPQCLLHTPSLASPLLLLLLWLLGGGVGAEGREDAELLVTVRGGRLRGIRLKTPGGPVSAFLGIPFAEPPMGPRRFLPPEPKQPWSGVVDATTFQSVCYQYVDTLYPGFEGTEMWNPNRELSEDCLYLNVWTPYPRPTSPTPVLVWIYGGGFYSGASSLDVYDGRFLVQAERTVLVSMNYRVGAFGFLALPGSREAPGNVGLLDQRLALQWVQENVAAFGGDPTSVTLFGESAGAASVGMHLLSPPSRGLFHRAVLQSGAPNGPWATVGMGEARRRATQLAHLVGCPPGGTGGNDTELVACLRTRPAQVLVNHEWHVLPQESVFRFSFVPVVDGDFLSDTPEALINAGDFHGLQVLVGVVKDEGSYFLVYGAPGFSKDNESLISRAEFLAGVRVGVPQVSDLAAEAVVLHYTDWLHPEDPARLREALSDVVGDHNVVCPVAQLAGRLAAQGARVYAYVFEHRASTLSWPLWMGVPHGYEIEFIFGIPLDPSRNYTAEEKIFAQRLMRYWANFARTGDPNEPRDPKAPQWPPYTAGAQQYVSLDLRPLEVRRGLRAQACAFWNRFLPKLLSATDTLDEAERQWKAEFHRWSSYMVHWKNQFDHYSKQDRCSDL

SMILES | Potency [1] | Potency [2] | Potency [3] | Potency [4] | Potency [5] | Potency [6] | Potency [7] | outcome [8] | Potency [9] | Potency [10] | Potency [11] | Potency [12] | Potency [13] | Potency [14] | Potency [15] | Potency [16] | Potency [17]
C[C@]12CC[C@H]3[C@@H](CCC4=CC(=O)CC[C@@H]43)[C@@H]1CC[C@@H]2O | inactive | inactive | inactive | inactive | inactive | inactive | inactive | inactive | inactive | inactive | inactive | inactive | inactive | inactive | inactive | – | –
Clc1cccc(C(Cl)(Cl)Cl)n1 | inactive | inactive | inactive | inactive | inactive | inactive | – | – | inactive | inactive | inactive | inactive | inactive | – | inactive | inactive | inactive
CCN(CC)C(=O)C(C)Oc1cccc2ccccc12 (stereo not drawn) | – | – | inactive | inactive | inactive | inactive | inactive | inactive | inactive | inactive | – | inactive | inactive | – | inactive | inactive | inactive
CC1=C(C(=O)Nc2ccccc2)SCCO1 | inactive | – | inactive | inactive | inactive | inactive | inactive | inactive | inactive | inactive | – | inactive | inactive | 34.9 µM (active) and 30.6 µM (active) | inactive | inactive | inactive
CC(C)(c1ccccc1)c1ccc(O)c(C(C)(C)c2ccccc2)c1 | 68 µM (active) | – | 17.1 µM (active) and 48.6 µM (active) | 54.4 µM (active) and 43.6 µM (active) | 48.5 µM (active) and 43.6 µM (active) | – | inactive | inactive | 35.5 µM (active) and 48.6 µM (active) | 42.9 µM (active) and 68.6 µM (active) | 30.4 µM (active) and 43.3 µM (active) | 27.1 µM (active) and 61.1 µM (active) | 54 µM (active) | 1.92 µM (active) and 3.86 µM (active) | inactive | – | 42.9 µM (active) and 27.3 µM (active)
COP(=S)(OC)SCn1nnc2ccccc2c1=O | inactive | – | inactive | inactive | inactive | inactive | inactive | inactive | inactive | inactive | – | inactive | inactive | 53.4 µM (active) | – | inactive | inactive
O=S(=O)(O)C(F)(F)C(F)(F)C(F)(F)C(F)(F)C(F)(F)C(F)(F)C(F)(F)C(F)(F)F | inactive | – | 29.2 µM (active) and 19.3 µM (active) | inactive | inactive | inactive | – | – | inactive | inactive | – | inactive | inactive | inactive and 54.5 µM (active) | inactive | inactive | 41.2 µM (active) and inactive and 17.2 µM (active)
